Data reported in PubChem BioAssay (NCATS).
Inconclusive results are not listed. A call without a number means that no potency is given here. Values without a mark were called inactive. The source made the active and inactive calls. Unless noted, calls follow the shape of the dose curve; as a rule, active = well fitted curve in the direction sought with a large enough effect; inconclusive = small, poorly fitted or top-dose-only effect, or another doubt; inactive = no such curve, though single readings can be large; an effect the other way counts as inactive or inconclusive.

How the values were obtained:
[1] = qHTS to identify inhibitors of the type 1 interferon - major histocompatibility complex class I in skeletal muscle: primary screen against the NCATS Pharmaceutical Collection (AID 1347407);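 also: luminescence of HiBiT knocked into endogenous HLA-B as interferon-induced MHC class I level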
How it was run: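 Luminescence from HiBiT-tagged endogenous HLA-B*08:01 served as the read-out of IFN-beta-induced MHC class I in CRISPR-engineered C25cl48 myoblasts. Cells received 4 ng/ml IFN-beta plus compound (high final 46 uM, […]) for 24 h.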

[2] = molecular target: Protein phosphatase 1D (Homo sapiens) (UniProt O15297); assay: RapidFire Mass Spectrometry qHTS Assay for Modulators of WT P53-Induced Phosphatase 1 (WIP1) (AID 1347424);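 also: amount of dephosphorylated VEPPL-S-QETFS peptide product formed by WIP1; series mostly up to about 63 µM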
Protein phosphatase 1D (Homo sapiens), sequence (O15297 whole entry, looked up): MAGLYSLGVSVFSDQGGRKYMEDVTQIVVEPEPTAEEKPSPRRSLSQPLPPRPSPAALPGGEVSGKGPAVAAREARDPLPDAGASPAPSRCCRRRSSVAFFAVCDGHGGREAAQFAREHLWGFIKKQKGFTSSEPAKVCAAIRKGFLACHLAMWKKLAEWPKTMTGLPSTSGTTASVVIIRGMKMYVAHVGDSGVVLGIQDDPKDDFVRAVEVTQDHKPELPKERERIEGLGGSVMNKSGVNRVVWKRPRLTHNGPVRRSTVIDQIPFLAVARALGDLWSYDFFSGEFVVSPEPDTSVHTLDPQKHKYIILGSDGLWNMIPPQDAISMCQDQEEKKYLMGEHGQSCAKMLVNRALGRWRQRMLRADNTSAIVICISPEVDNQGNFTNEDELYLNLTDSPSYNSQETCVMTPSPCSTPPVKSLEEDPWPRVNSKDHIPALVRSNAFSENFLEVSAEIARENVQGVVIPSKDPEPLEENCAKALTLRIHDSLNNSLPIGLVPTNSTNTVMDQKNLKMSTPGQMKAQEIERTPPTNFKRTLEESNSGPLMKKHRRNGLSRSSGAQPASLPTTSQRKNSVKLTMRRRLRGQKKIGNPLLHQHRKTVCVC
How it was run: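 RapidFire mass spectrometry measured dephosphorylated peptide after 5 min room-temperature reaction of 2 uM VEPPL-pS-QETFS with 10 nM WIP1 (50 mM Tris-HCl pH 7.5, 30 mM MgCl2, 0.1 mM EGTA, BSA), following 1 hr compound preincubation; 1 uM isotope-labelled product standard.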

[3] = molecular target: Protein phosphatase 1D (Homo sapiens) (UniProt O15297); assay: Rhodamine-PBP qHTS Assay for Modulators of WT P53-Induced Phosphatase 1 (WIP1) (AID 1347425)
How it was run: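 5 nM WIP1 + 10 uM Rh-PBP, 50 mM Tris pH 7.5, 30 mM MgCl2, 1 mM TCEP, 0.1 mM EGTA, BSA; cpds pinned, 1 hr RT; + 10 uM phosphopeptide; fluorescence 1-min reads x 11 min; delta = f1 - f0.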

[4] = Primary qHTS for inhibitors of La Crosse Virus (LACV) - induced cell death in SH-SY5Y cells (AID 1508616);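 also: top concentration of the series differs between compounds; higher means more rescue of cells from virus-induced death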
How it was run: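 Rescue of virus-induced death was read as ATPLite luminescence after 6 days at 37C, scaled between DMSO wells with LACV and without virus. Cells were SH-SY5Y, 6000/well, infected at 0.01 MOI after compound addition.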

[5] = molecular target: Calcium and integrin-binding protein 1 (Homo sapiens) (UniProt Q99828); assay: Primary qHTS for Identification of Calcium Integrin Binding Protein 1 (CIB1) Competitor (AID 1508620);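 also: GST tagged CIB1 binding a fluorescein labelled alphaIIb integrin peptide tracer; top concentration of the series differs between compounds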
Calcium and integrin-binding protein 1 (Homo sapiens), sequence (Q99828 whole entry, looked up): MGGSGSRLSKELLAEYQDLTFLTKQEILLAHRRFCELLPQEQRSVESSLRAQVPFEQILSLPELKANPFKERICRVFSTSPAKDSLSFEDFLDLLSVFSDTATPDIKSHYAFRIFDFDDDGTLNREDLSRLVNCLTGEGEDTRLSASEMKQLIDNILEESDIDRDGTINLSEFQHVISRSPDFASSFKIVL
How it was run: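 CIB1-GST (1 uM final) and compound incubated 15 min at room temperature before adding FITC-alphaIIb peptide tracer (100 nM final). Competition for binding read by fluorescence polarization (ex 480, em 540) after another 15 min at room temperature.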

[6] = Primary qHTS for small molecule stabilizers of the endoplasmic reticulum resident proteome: Secreted ER Calcium Modulated Protein (SERCaMP) assay (AID 1508630)
How it was run: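 The SH-SY5Y reporter protocol was run at 3 concentrations up to 38.3 uM (primary) or 11 concentrations (follow-up): 16 h compound, 100 nM thapsigargin for 4 h, then extracellular luciferase luminescence.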

[7] = A High-Content qHTS Against Drug Library for the Identification of Small Molecules that Inhibit DYT1 Early Onset Primary Dystonia-Associated Cell Pathology (AID 1645839; calls by dose curve; also: series mostly up to about 46 µM)
How it was run: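 High-content imaging quantified EGFP-TorsinA mislocalization in HEK293-derived cells inducibly expressing DYT1 mutant torsinA, after 48 h exposure to compound given together with tetracycline induction. Cell count served as a toxicity channel alongside %pathology.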

[8] = molecular target: Cytochrome P450 2D6 (Homo sapiens) (UniProt P10635); assay: Cytochrome P450 family 2 subfamily D member 6 (CYP2D6) small molecule antagonists: luciferase biochemical (cell-free) qHTS assay (AID 1645840; active = well fitted curve in the direction sought with a large enough effect in the repeat runs; an effect the other way counts as inactive or inconclusive; also: nearly all actives have a fitted effect of over 55% in size; also: potency is read from the fitted curve at half-maximal effect)
Cytochrome P450 2D6 (Homo sapiens), sequence (P10635 whole entry, looked up): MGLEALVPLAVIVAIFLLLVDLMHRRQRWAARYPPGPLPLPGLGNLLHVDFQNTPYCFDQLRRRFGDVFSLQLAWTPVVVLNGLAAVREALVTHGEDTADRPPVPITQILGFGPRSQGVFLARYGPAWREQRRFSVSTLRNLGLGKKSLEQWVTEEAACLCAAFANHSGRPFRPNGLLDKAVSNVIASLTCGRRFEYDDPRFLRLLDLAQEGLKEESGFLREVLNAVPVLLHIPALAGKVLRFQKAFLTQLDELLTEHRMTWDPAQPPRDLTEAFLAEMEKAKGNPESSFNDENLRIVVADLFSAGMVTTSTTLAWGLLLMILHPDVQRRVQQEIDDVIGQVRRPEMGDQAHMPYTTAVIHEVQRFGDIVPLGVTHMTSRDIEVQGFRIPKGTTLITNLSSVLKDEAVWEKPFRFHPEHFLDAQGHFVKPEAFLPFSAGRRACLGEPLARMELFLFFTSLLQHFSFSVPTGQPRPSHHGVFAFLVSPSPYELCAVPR
How it was run: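 P450-Glo CYP2D6 system: proluciferin substrate converted by enzyme to luciferin, read by luminescence proportional to activity. Enzyme-substrate mix with compound 10 min at room temperature, then NADPH regeneration 1 h before detection reagent.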

[9] = molecular target: Cytochrome P450 3A4 (Homo sapiens) (UniProt P08684); assay: Cytochrome P450 family 3 subfamily A member 4 (CYP3A4) small molecule antagonists: luciferase qHTS assay (AID 1645841; active = well fitted curve in the direction sought with a large enough effect in the repeat runs; an effect the other way counts as inactive or inconclusive; also: nearly all actives have a fitted effect of over 45% in size)
Cytochrome P450 3A4 (Homo sapiens), sequence (P08684 whole entry, looked up): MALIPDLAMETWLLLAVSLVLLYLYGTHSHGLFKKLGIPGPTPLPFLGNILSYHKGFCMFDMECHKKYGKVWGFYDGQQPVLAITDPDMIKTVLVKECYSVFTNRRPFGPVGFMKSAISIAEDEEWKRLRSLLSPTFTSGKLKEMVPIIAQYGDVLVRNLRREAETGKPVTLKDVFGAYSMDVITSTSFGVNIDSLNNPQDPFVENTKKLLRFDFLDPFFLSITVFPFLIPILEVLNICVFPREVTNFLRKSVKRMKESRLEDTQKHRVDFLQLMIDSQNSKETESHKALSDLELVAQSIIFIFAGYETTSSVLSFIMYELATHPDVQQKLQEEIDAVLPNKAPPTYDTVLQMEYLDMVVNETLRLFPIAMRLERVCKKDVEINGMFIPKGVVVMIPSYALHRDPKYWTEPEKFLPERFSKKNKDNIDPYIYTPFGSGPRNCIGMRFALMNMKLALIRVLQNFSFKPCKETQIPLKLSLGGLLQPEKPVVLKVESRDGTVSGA
How it was run: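 Luminescent CYP3A4 activity readout: compounds plus enzyme-substrate mix 10 min at room temperature, reaction started with NADPH regenerating system for 1 h, stopped with detection reagent, read after 20 min. Ketoconazole served as control.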

[10] = molecular target: Cytochrome P450 2C9 (Homo sapiens) (UniProt P11712); assay: Cytochrome P450 family 2 subfamily C member 9 (CYP2C9) small molecule antagonists: luciferase biochemical (cell-free) qHTS assay (AID 1645842; active = well fitted curve in the direction sought with a large enough effect in the repeat runs; an effect the other way counts as inactive or inconclusive; also: series mostly up to about 57 µM; nearly all actives have a fitted effect of over 55% in size)
Cytochrome P450 2C9 (Homo sapiens), sequence (P11712 whole entry, looked up): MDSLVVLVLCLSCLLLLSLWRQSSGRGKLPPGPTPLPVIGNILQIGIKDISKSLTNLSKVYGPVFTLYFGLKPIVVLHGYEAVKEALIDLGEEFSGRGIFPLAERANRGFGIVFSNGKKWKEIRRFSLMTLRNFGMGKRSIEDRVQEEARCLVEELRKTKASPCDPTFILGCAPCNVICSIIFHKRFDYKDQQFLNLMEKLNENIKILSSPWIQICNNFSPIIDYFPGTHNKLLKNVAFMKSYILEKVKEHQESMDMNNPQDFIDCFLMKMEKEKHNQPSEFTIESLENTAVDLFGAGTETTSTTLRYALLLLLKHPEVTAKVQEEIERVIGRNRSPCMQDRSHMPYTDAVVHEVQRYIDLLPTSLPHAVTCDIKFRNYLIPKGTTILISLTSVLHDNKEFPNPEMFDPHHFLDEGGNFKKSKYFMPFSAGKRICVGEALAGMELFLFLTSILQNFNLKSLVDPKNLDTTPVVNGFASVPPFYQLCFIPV
How it was run: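 P450-Glo CYP2C9 system: proluciferin substrate with enzyme in mix containing 0.4% BSA, 10 min at room temperature, then NADPH regeneration solution added and incubated 1 h at 37C. Detection reagent stopped reaction; luminescence read after 20 min as RLU.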

[11] = qHTS to identify inhibitors of the type 1 interferon - major histocompatibility complex class I in skeletal muscle: primary screen against the NCATS Mechanism Interrogation Plate v5.0 (MIPE) Libary (AID 1347411); also: nearly all actives have a fitted effect of over 65% in size
How it was run: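 Luminescence from CRISPR HiBit-tagged endogenous HLA-B in human myoblasts reported MHC class I level after 24 h of IFN-beta (4 ng/ml) plus compound. Compounds ran as 11-point 1:3 series, top 46 uM final.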

[12] = Primary qHTS for inhibitors of nuclear receptor binding SET domain protein 2 (NSD2) in an isogenic RCH-ACV NSD2 p.E1099K mutant (9B) (AID 1645876); also: nearly all actives have a fitted effect of over 70% in size
[13] = Primary qHTS for inhibitors of nuclear receptor binding SET domain protein 2 (NSD2) in an RCH-ACV wild type WT cells (2C) (AID 1645877); also: nearly all actives have a fitted effect of over 70% in size
[14] = Counterscreen qHTS for small molecule stabilizers of the endoplasmic reticulum resident proteome: GLuc-NoTag assay (AID 1508627); also: series mostly up to about 76 µM
How it was run: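 Counterscreen line: SH-SY5Y-GLuc-NoTag cells, treated with compound 19 hr before a 4 hr, 100 nM thapsigargin calcium depletion. Secreted Gaussia luciferase in the medium was measured by luminescence after coelenterazine was added (0.07x final), with cells unlysed.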

[15] = Confirmatory qHTS for small molecule stabilizers of the endoplasmic reticulum resident proteome: Secreted ER Calcium Modulated Protein (SERCaMP) assay (AID 1508628); also: series mostly up to about 76 µM; nearly all actives have a fitted effect of over 40% in size
How it was run: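 Reporter secretion upon ER calcium depletion (100 nM thapsigargin, 4 h, 37C) is measured as medium luminescence with coelenterazine, after 16 h compound pretreatment of SH-SY5Y-GLuc-SERCaMP cells; primary at three concentrations up to 38.3 uM, follow-up at 11 (up to 76.6 uM).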

[16] = Cell Viability qHTS for small molecule stabilizers of the endoplasmic reticulum resident proteome (AID 1508629); settings: cell viability counter-screen, 100 nM thapsigargin for final 4 h;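 also: human SH-SY5Y neuroblastoma cells carrying the GLuc-SERCaMP reporter; compound exposure about 46 h in total before the viability read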

Row | SMILES | outcome [1] | outcome [2] | outcome [3] | outcome [4] | outcome [5] | outcome [6] | Potency [7] | Potency [8] | outcome [9] | Potency [10] | outcome [11] | Potency [12] | Potency [13] | outcome [14] | Potency [15] | max response [16] [%]
1 | CC1(c2ccccc2)OC(C(=O)O)=CC1=O (centres undefined) | inactive | inactive | inactive | inactive | inactive | inactive | inactive | inactive | inactive | inactive | – | – | – | – | – | –
2 | O=C(O)/C=C/c1ccc(Cn2ccnc2)cc1 | inactive | inactive | inactive | inactive | inactive | – | inactive | inactive | – | – | inactive | inactive | inactive | – | – | –
3 | O=C(/C=C/c1ccc(O)c(O)c1)O[C@@H]1C[C@@](OC(=O)/C=C/c2ccc(O)c(O)c2)(C(=O)O)C[C@@H](O)[C@@H]1O | inactive | inactive | inactive | inactive | inactive | inactive | inactive | inactive | – | inactive | – | – | – | – | – | –
4 | OCc1ccc(Cl)cc1Cl | inactive | inactive | inactive | inactive | inactive | inactive | inactive | inactive | inactive | inactive | – | inactive | inactive | – | – | –
5 | C[C@@H](c1ncncc1F)C(O)(Cn1cncn1)c1ccc(F)cc1F (some centres undefined) | inactive | inactive | inactive | inactive | inactive | inactive | inactive | inactive | – | – | – | – | – | – | – | –
6 | OCCN1C[C@H](O)[C@@H](O)[C@H](O)[C@H]1CO | inactive | inactive | inactive | inactive | inactive | inactive | inactive | inactive | – | inactive | inactive | inactive | inactive | – | – | –
7 | O=C(O)CNC(=O)c1ccccc1I | inactive | inactive | inactive | inactive | inactive | inactive | inactive | inactive | – | inactive | – | – | – | – | – | –
8 | Cc1cccc(C)c1NC(=O)CC12CCCN1CCC2 | inactive | inactive | inactive | inactive | inactive | inactive | inactive | inactive | – | inactive | – | inactive | – | – | – | –
9 | CCN(CC)C(=O)c1cccc(C)c1 | inactive | inactive | inactive | inactive | inactive | – | inactive | inactive | – | inactive | – | inactive | inactive | inactive | inactive | 12.2
10 | Cn1cc(C(=O)[C@@H]2CCc3nc[nH]c3C2)c2ccccc21 | inactive | inactive | inactive | inactive | inactive | – | inactive | 12.3 µM (active) | – | – | – | – | – | inactive | – | 11.5
11 | Cc1ccsc1C(=CCCN1CCC[C@@H](C(=O)O)C1)c1sccc1C | inactive | – | inactive | – | inactive | – | inactive | inactive | – | – | inactive | inactive | inactive | – | – | –
12 | NC(N)=NS(=O)(=O)c1ccc(N)cc1 | inactive | inactive | inactive | inactive | inactive | inactive | inactive | inactive | inactive | inactive | – | inactive | – | – | – | –
13 | CCOC(=O)[C@H](CCc1ccccc1)N[C@@H](C)C(=O)N1CCC[C@H]1C(=O)O | inactive | inactive | inactive | inactive | inactive | inactive | inactive | inactive | – | inactive | inactive | inactive | inactive | – | – | –
14 | CN(C(=O)c1c(O)c2ccccc2n(C)c1=O)c1ccccc1 | inactive | inactive | inactive | – | inactive | – | inactive | inactive | – | – | inactive | inactive | inactive | – | – | –
15 | CC(=O)N(CC(O)CN(C(C)=O)c1c(I)c(C(=O)NCC(O)CO)c(I)c(C(=O)NCC(O)CO)c1I)c1c(I)c(C(=O)NCC(O)CO)c(I)c(C(=O)NCC(O)CO)c1I (centres undefined) | inactive | inactive | inactive | inactive | inactive | inactive | inactive | inactive | inactive | inactive | – | inactive | inactive | – | – | –
16 | O=C(CN1CCNCC1)NC1CCCCC1 | inactive | inactive | inactive | inactive | inactive | inactive | inactive | inactive | inactive | inactive | – | inactive | – | – | – | –
17 | CN(C/C=C/C#CC(C)(C)C)Cc1cccc2ccccc12 | inactive | inactive | inactive | inactive | inactive | inactive | inactive | 0.0347 µM (active) | – | – | – | inactive | inactive | – | – | –
18 | Cc1cc(C)nc(NS(=O)(=O)c2ccc(N)cc2)n1 | inactive | inactive | inactive | inactive | inactive | inactive | inactive | inactive | – | inactive | – | inactive | – | – | – | –
19 | CCCCCCCC(=O)OCC(COC(=O)CCCCCCC)OC(=O)CCCCCCC | inactive | inactive | inactive | inactive | inactive | inactive | inactive | inactive | – | inactive | – | inactive | inactive | – | – | –
20 | C[N+](C)(C)CC(O)CC(=O)[O-] (centres undefined) | inactive | inactive | inactive | inactive | inactive | inactive | inactive | inactive | – | inactive | – | inactive | inactive | – | – | –
21 | CC(C(=O)O)c1ccc2c(c1)Cc1cccnc1O2 (centres undefined) | inactive | inactive | inactive | inactive | inactive | inactive | inactive | inactive | – | inactive | – | inactive | inactive | – | – | –
22 | Cc1cc(C)c(NC(=O)CN(CC(=O)O)CC(=O)O)c(C)c1Br | inactive | inactive | inactive | inactive | inactive | inactive | inactive | inactive | – | inactive | – | inactive | inactive | – | – | –
